The nature of assay [1]: ATG_GRE_CIS: Attagene CIS-FACTORIAL HepG2 Assay for human Glucocorticoid Response Elements (GRE) (AID 2282947). The conditions noted are these: HepG2 GRE cis-reporter, Attagene multiplex mRNA; actives raise or lower the signal. In a few lines: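 Transiently transfected HepG2 cells carrying GRE cis-reporter units (endogenous TF activity) dosed 24 h; reporter mRNA quantified by RT-PCR, 6-FAM labelling, HpaI digestion and capillary electrophoresis. Bidirectional fit versus DMSO baseline.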

Assay [2] can be described thus: ATG_ISRE_CIS: Attagene CIS-FACTORIAL HepG2 Assay for human Interferon Regulatory Factor 1 (IRF1) binding to an Interferon-Stimulated Response Element (ISRE) (AID 2282948). The conditions noted are these: HepG2 ISRE cis-reporter (Attagene), mRNA transcription readout; actives raise or lower the signal. In a few lines:
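Transiently transfected HepG2 cells carrying cis-element reporter units, dosed 24 hours. Reporter mRNA quantified by RT-PCR, fluorescent primer extension, HpaI digestion and capillary electrophoresis. Bidirectional fitting relative to DMSO.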

Assay [3] in a line: ATG_M_32_CIS: Attagene CIS-FACTORIAL HepG2 Assay for M32 Transcription Factor (Internal Marker) (AID 2282949).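 Note: background control marker of the multiplexed CIS panel rather than a real target.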 The conditions noted are these: HepG2 Attagene cis-factorial M32 reporter, mRNA; actives raise or lower the signal. In a few lines: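 HepG2 cells transiently transfected with multiplexed cis-regulated reporter units, dosed 24 h. Reporter mRNA quantified by RT-PCR, 6-FAM labelling, HpaI digestion and capillary electrophoresis; bidirectional fit vs DMSO.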

A short description of assay [4]: ATG_M_06_CIS: Attagene CIS-FACTORIAL HepG2 Assay for M06 Transcription Factor (Internal Marker) (AID 2282950). The conditions noted are these: HepG2 Attagene CIS-FACTORIAL M06 internal marker reporter; actives raise or lower the signal. The procedure, abridged: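 One of many multiplexed endpoints: HepG2 reporter mRNA after 24 h dosing, detected by RT-PCR and capillary electrophoresis fluorescence; gain or loss of signal analysed against DMSO.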

Assay [5] has as its target Hypoxia-inducible factor 1-alpha (Homo sapiens) (UniProt Q16665). In words: ATG_HIF1a_CIS: Attagene CIS-FACTORIAL HepG2 Assay for human Hypoxia Inducible Factor 1 (HIF1A) (AID 2282951). The conditions noted are these: HepG2 Attagene cis-factorial HIF1a reporter transcription; actives raise or lower the signal. In a few lines:
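Measures endogenous transcription-factor activity through cis-regulated reporter mRNA in HepG2. Cells dosed 24 h; transcripts quantified by RT-PCR with 6-FAM-labelled products separated by capillary electrophoresis; DMSO serves as negative control.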

For assay [6], the target named is Hepatocyte nuclear factor 6 (Homo sapiens) (UniProt Q9UBC0). Nature of the assay: ATG_HNF6_CIS: Attagene CIS-FACTORIAL HepG2 Assay for human Hepatocyte Nuclear Factor 6 (HNF6) (AID 2282952). The conditions noted are these: HepG2 Attagene cis-factorial HNF6 reporter transcription; actives raise or lower the signal. In a few lines:
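HepG2, transient MRTU transfection (cis promoters); 24 h chemical exposure; total RNA → oligo(dT) RT → PCR → 6-FAM labelling → HpaI cut → CE; bidirectional fit vs DMSO.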

The target in assay [7] is Heat shock factor protein 1 (Homo sapiens) (UniProt Q00613). Nature of the assay: ATG_HSE_CIS: Attagene CIS-FACTORIAL HepG2 Assay for human Heat Shock Transcription Factor 1 (HSE) (AID 2282953). The conditions noted are these: HepG2 HSE cis-reporter, Attagene RNA transcription; actives raise or lower the signal. In a few lines:
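Using HepG2 with transfected cis-driven reporter constructs, compound effects on endogenous factor activity are scored as reporter mRNA change at 24 h. Detection: RT-PCR, HpaI digestion, capillary electrophoresis; bidirectional fitting to DMSO.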

Assay [8] can be described thus: ATG_MRE_CIS: Attagene CIS-FACTORIAL HepG2 Assay for human Metal Responsive Element (MRE) (AID 2282954). The conditions noted are these: HepG2 MRE cis-reporter transcription, Attagene multiplex; actives raise or lower the signal. In a few lines: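 HepG2 cells transiently transfected with cis-element-driven reporter units; mRNA measured 24 h after dosing. Reporter transcripts quantified by RT-PCR, FAM labelling, HpaI digestion and capillary electrophoresis; bidirectional fit versus DMSO.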

Assay [9] addresses Paired box protein Pax-6 (Homo sapiens) (UniProt P26367). In words: ATG_Pax6_CIS: Attagene CIS-FACTORIAL HepG2 Assay for human Paired Box 6 (PAX6) (AID 2282956). The conditions noted are these: HepG2 CIS-FACTORIAL PAX6 reporter transcription, RNA readout; actives raise or lower the signal. In a few lines:
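HepG2 cells transiently transfected with cis-promoter-driven multiplexed reporter units sensing endogenous transcription factor activity; 24 h chemical exposure. Reporter mRNA quantified by RT-PCR, 6-FAM labelling, HpaI digestion and capillary electrophoresis; bidirectional fit versus DMSO baseline.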

The nature of assay [10]: ATG_PXRE_CIS: Attagene CIS-FACTORIAL HepG2 Assay for human Pregnane X Receptor Element (PXRE) (AID 2282957). The conditions noted are these: HepG2 Attagene CIS-FACTORIAL PXRE reporter, mRNA; actives raise or lower the signal. In a few lines:
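Transfect HepG2 with MRTUs (cis promoter elements); dose chemical, incubate 24 h; isolate RNA, RT with oligo(dT), PCR, 6-FAM label, HpaI cut, CE. Gain/loss fit vs DMSO.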

The nature of assay [11]: ATG_RORE_CIS: Attagene CIS-FACTORIAL HepG2 Assay for human RAR-related Orphan Receptor Element (RORE) (AID 2282959). The conditions noted are these: HepG2 Attagene cis-factorial RORE reporter, mRNA; actives raise or lower the signal. The procedure, abridged: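 Cells were HepG2 carrying transfected cis-regulated reporter constructs, dosed for 24 hours. Total RNA was reverse-transcribed and reporter cDNA amplified, fluorescently labeled and sized by capillary electrophoresis. Activity was fitted bidirectionally relative to DMSO.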

Assay [12] is described as follows: ATG_Sox_CIS: Attagene CIS-FACTORIAL HepG2 Assay for human SRY-box transcription factor (SOX) (AID 2282960). The conditions noted are these: HepG2 Attagene cis-factorial SOX reporter, mRNA; actives raise or lower the signal. The procedure, abridged:
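Transient MRTU transfection of HepG2; 24 h compound incubation; TriZol RNA, oligo(dT) RT, PCR, 6-FAM primer extension, HpaI cut, CE. Bidirectional fit, DMSO = baseline.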

The target in assay [13] is Transcription factor Sp1 (Homo sapiens) (UniProt P08047). Nature of the assay: ATG_Sp1_CIS: Attagene CIS-FACTORIAL HepG2 Assay for human Specificity Protein 1 (Sp1) (AID 2282961). The conditions noted are these: HepG2 Sp1 cis-reporter transcription, actives raise or lower the signal. In a few lines:
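Endogenous Sp1 activity was gauged in human liver HepG2 cells bearing transfected reporter units under a cis-regulating promoter. After 24 h dosing, reporter mRNA was quantified by RT-PCR with capillary electrophoresis, and activity fitted bidirectionally versus DMSO.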

In assay [14] the target is Signal transducer and activator of transcription 3 (Homo sapiens) (UniProt P40763). In words: ATG_STAT3_CIS: Attagene CIS-FACTORIAL HepG2 Assay for human Signal Transducer and Activator of Transcription 3 (STAT3) (AID 2282963). The conditions noted are these: HepG2, Attagene cis-factorial STAT3 reporter transcription; actives raise or lower the signal. The procedure, abridged:
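HepG2 cells transiently transfected with multiple cis-element-driven reporter units report endogenous transcription factor activity. After 24 h compound exposure, reporter mRNA is measured by RT-PCR, 6-FAM labelling, HpaI digestion and capillary electrophoresis. Fitted bidirectionally versus DMSO.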

Assay [15] is described as follows: ATG_TA_CIS: Attagene CIS-FACTORIAL HepG2 Assay for human TA Basal Promoter (AID 2282964). The conditions noted are these: HepG2 Attagene CIS-factorial TA basal promoter reporter; actives raise or lower the signal. The procedure, abridged: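 Transient MRTU transfection of HepG2 preceded 24 h compound exposure. Reporter mRNA levels were then read by RT-PCR with capillary electrophoresis, and this background-control endpoint was fitted bidirectionally to DMSO.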

Assay [16] can be described thus: ATG_TCF_b_cat_CIS: Attagene CIS-FACTORIAL HepG2 Assay for human T-Cell-Factor with beta-catenin (TCF/b-cat) (AID 2282965). The conditions noted are these: HepG2 TCF/beta-catenin cis-reporter transcription, actives raise or lower the signal. In a few lines:
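HepG2 cells transiently transfected with cis-promoter-driven multiplexed reporter units; reporter mRNA measured 24 h after dosing by RT-PCR, FAM labelling, HpaI digestion and capillary electrophoresis. Bidirectional fitting relative to DMSO baseline.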

Assay [17] can be described thus: ATG_TAL_CIS: Attagene CIS-FACTORIAL HepG2 Assay for human TAL Basal Promoter (AID 2282966).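 Note: background control endpoint measuring basal TAL promoter reporter mRNA not a specific factor.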 The conditions noted are these: HepG2 Attagene cis-factorial TAL promoter reporter; actives raise or lower the signal. In a few lines:
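Fluorescence of labelled reporter cDNA fragments, resolved by capillary electrophoresis, gave the readout. Human HepG2 liver cells carried transiently transfected cis-element reporter units and were treated for 24 hours; activity was fitted bidirectionally against DMSO.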

The nature of assay [18]: ATG_PBREM_CIS: Attagene CIS-FACTORIAL HepG2 Assay for human Phenobarbital-responsive Enhancer Module (PBREM) (AID 2282955). The conditions noted are these: HepG2 PBREM cis-reporter, Attagene multiplexed transcription; actives raise or lower the signal. The procedure, abridged:
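Fluorescence of labelled reporter cDNA fragments, resolved by capillary electrophoresis, gives mRNA induction in transfected HepG2 cells treated for 24 h; DMSO serves as negative control and baseline.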

Assay [19] in a line: ATG_PPRE_CIS: Attagene CIS-FACTORIAL HepG2 Assay for human Peroxisome Proliferator-activated Response Element (PPRE) (AID 2282958). The conditions noted are these: HepG2 PPRE cis-element reporter, Attagene transcription factor profiling; actives raise or lower the signal. The procedure, abridged: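 Cells are first transfected transiently with the multiplexed reporter library, then dosed for 24 h. Total RNA is reverse-transcribed, amplified, fluorescently end-labeled and HpaI-cut before capillary electrophoresis; activity is fitted bidirectionally against DMSO controls.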

By AC50 is commonly meant the concentration giving half of the maximal activity seen.

Several values for one entry are separate records, joined by “and”; a condition that tells them apart may be missing. Equal values may be shown once. Some compounds were tested as several samples or in several runs, with calls that do not always agree. Activity calls are given as the source filed them. Rule for the calls: active = hit-call score of the fitted dose curve at least 0.9, where 1 is the maximum; inactive = score below 0.9.

Signal transducer and activator of transcription 3 (Homo sapiens), sequence (P40763 whole entry, looked up): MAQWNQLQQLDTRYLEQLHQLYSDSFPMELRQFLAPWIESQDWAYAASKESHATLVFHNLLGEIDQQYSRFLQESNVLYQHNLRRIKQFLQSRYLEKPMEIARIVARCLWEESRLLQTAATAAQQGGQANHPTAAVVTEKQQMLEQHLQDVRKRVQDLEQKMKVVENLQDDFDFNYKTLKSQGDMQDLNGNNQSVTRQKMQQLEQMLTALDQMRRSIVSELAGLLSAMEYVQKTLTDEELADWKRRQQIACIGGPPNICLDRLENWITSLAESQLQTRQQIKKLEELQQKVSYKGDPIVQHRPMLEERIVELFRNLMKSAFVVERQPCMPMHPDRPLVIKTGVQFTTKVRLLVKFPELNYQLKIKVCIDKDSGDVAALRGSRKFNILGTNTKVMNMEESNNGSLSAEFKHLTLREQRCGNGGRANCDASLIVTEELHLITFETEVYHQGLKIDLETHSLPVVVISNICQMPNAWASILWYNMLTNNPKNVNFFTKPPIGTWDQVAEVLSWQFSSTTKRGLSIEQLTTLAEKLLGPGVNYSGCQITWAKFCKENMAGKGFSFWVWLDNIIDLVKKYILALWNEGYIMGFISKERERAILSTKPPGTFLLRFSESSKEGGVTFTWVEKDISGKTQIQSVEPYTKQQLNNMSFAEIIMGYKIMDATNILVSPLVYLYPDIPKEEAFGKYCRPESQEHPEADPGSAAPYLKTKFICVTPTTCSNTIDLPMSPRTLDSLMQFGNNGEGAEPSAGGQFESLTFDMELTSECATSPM
Paired box protein Pax-6 (Homo sapiens), sequence (P26367 whole entry, looked up): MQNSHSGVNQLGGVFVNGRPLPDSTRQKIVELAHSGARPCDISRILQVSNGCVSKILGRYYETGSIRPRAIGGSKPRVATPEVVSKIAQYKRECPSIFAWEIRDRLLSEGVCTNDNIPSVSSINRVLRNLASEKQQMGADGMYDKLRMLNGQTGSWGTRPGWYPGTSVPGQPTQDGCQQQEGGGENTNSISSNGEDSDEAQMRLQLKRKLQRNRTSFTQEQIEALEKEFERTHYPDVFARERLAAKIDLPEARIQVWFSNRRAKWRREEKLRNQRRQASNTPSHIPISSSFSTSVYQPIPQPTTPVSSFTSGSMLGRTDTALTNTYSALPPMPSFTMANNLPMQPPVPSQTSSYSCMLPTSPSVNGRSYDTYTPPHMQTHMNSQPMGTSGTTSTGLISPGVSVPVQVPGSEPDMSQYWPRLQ
Hepatocyte nuclear factor 6 (Homo sapiens), sequence (Q9UBC0 whole entry, looked up): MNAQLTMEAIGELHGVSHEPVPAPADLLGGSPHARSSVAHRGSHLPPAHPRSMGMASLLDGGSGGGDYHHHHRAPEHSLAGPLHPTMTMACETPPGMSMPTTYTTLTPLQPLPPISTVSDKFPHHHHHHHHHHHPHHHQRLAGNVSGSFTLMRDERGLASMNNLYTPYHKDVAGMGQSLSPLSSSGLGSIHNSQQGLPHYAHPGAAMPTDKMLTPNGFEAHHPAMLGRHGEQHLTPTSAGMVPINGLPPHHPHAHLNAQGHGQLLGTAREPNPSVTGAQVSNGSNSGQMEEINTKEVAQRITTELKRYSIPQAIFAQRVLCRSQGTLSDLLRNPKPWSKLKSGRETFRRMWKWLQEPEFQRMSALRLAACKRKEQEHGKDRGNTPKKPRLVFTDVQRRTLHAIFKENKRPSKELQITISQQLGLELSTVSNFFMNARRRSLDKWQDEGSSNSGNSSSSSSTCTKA
Transcription factor Sp1 (Homo sapiens), sequence (P08047 whole entry, looked up): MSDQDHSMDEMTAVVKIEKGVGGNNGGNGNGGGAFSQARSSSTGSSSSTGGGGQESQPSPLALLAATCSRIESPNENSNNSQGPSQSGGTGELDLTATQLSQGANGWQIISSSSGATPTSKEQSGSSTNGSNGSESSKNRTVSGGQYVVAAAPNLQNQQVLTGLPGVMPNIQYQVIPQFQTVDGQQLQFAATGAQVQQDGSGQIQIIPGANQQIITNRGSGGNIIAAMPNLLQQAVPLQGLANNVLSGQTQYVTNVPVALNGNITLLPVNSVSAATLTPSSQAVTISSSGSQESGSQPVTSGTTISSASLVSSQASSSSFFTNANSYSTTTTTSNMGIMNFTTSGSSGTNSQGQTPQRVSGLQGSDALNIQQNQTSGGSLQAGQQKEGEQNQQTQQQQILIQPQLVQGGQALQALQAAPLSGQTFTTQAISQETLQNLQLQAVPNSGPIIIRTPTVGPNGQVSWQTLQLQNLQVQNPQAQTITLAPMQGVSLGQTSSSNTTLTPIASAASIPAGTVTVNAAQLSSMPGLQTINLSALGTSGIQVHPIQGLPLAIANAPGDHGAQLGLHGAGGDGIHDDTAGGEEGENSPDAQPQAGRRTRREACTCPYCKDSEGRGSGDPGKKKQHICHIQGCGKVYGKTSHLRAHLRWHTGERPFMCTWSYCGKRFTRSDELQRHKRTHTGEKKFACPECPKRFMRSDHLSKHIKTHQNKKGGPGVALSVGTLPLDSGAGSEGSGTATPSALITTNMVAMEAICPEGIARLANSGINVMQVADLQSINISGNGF
Hypoxia-inducible factor 1-alpha (Homo sapiens), sequence (Q16665 whole entry, looked up): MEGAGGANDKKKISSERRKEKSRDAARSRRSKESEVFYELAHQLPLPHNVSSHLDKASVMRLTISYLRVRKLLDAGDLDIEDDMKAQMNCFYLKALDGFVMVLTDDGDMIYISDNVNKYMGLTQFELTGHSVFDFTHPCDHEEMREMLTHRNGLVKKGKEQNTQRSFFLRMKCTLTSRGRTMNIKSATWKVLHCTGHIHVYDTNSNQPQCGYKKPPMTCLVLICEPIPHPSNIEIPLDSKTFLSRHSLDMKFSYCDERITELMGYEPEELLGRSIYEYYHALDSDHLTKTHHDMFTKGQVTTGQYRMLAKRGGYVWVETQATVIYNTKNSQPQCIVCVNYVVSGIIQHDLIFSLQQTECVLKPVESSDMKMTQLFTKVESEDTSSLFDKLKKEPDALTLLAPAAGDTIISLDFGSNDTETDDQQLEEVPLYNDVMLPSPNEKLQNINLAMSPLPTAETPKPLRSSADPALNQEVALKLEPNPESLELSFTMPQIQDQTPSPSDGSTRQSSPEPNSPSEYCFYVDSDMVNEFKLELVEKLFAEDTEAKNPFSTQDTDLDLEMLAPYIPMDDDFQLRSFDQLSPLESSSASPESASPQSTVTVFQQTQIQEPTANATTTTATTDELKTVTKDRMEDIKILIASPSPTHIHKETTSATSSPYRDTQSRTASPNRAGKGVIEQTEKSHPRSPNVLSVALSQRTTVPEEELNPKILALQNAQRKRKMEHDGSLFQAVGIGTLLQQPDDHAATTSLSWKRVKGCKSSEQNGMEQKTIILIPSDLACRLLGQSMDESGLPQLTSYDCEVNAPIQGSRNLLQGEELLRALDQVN
Heat shock factor protein 1 (Homo sapiens), sequence (Q00613 whole entry, looked up): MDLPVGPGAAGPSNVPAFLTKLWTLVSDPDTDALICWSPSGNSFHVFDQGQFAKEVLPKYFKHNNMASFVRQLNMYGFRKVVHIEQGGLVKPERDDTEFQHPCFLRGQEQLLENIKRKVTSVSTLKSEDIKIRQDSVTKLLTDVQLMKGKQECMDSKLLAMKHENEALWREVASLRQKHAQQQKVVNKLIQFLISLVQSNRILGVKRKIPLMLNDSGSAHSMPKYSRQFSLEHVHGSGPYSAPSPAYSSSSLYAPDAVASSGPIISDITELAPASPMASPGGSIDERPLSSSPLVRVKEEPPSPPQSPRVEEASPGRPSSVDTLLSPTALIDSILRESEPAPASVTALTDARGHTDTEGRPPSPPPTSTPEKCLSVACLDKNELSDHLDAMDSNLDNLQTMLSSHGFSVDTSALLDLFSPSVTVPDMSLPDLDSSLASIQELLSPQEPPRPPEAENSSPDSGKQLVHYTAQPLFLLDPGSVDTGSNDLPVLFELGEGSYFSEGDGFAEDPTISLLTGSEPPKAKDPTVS

For `CCCCCOC(=O)COc1cc(N2C(=O)C3=C(CCCC3)C2=O)c(F)cc1Cl`, the outcome in [1], in assay [2], in assay [3], in assay [4], in assay [5] and in assay [6] was inactive. The call in assay [8], in assay [9], in [11], in assay [12], in [13] and in assay [14] was inactive. Also, the outcome in assay [15] and in [17] was inactive. Also, the AC50 was 87.6 µM (active) in assay [7], 10.2 µM (active) in assay [10] and 26.6 µM (active) in [16].
Turning to `CCSC(=O)N(CC(C)C)CC(C)C`, the result in assay [1], in assay [2], in [3], in assay [4], in assay [5] and in assay [6] was inactive. The molecule was called inactive in [7], in assay [8], in [18], in assay [9], in [10] and in assay [19]. The call in assay [11], in assay [12], in assay [13], in assay [14], in assay [15] and in assay [16] was inactive. Further, the outcome in assay [17] was inactive.
In the case of `CCCN(CCC)C(=O)SCC`, the outcome in assay [1], in assay [2], in assay [3], in [4], in assay [5] and in assay [6] was inactive. Moreover, the outcome in assay [7], in assay [8], in assay [18], in assay [9], in assay [10] and in assay [11] was inactive. The result in assay [12], in assay [13], in [14], in [15], in [16] and in assay [17] was inactive.
As for `c1ccc(Nc2ccccc2)cc1`, the outcome in [2], in assay [3], in assay [4], in assay [5], in assay [6] and in assay [7] was inactive. Besides, the result in [8], in assay [18], in assay [9], in assay [19], in assay [11] and in assay [12] was inactive. The molecule was classed as inactive in [13], in assay [14], in assay [15], in [16] and in assay [17]. Besides, the AC50 in assay [5] is 100 µM (active); in assay [10], 64 µM (active) and 37.5 µM (active); in assay [19], 20.6 µM (active).

These data come from PubChem BioAssay (EPA / NIEHS).
